Screening results from PubChem.
CHX counter – counter-screen for Shiga toxin inhibitors: cycloheximide protein synthesis inhibition. 300,000 compounds, 12% hits. max response, %. cell reporter, cycloheximide protein synthesis inhibition counterscreen. AID 2314; in the data active = max response mostly above about 13%, no sharp cut-off; inactive = mostly below about 14%; also: read at 38.3 µM for the half of the compounds with a filed dose; 0% is about no effect
FBPA Giardia inh – inhibitors of Giardia lamblia fructose-1,6-bisphosphate aldolase; A8B2U2; purified Giardia FBPA; Potency, µM (top dose mostly 59.6 µM), without a hit: at the highest dose activity, negative = inhibition, hits mostly inhibitors; 290,000 compounds, 0.71% hits; AID 2451; also: potency is read from the fitted curve at half-maximal effect; % is scaled to controls: 0 for no effect and ±100 for the full control effect; nearly all actives have a fitted effect of over 55% in size
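40 nM FBPA preincubated 10 min at RT with compound (up to 57.5 uM final), then substrate plus GAPDH/TPI/NAD/arsenate coupling and diaphorase/resazurin added. Fluorescence read after 20 min at RT, 525/598 nm.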
LmPK inh – inhibitors of Leishmania mexicana pyruvate kinase. purified LmPK, Kinase-Glo ATP luminescence, 1 h. Potency, µM (doses to about 57.5 µM), inactives show at the highest dose activity change, negative = inhibition, usual class: inhibitors. 290,000 compounds, 0.37% hits. Q27686. AID 1721; also: potency is read from the fitted curve at half-maximal effect; % is scaled to controls: 0 for no effect and ±100 for the full control effect
Target sequence (Q27686 whole entry, looked up): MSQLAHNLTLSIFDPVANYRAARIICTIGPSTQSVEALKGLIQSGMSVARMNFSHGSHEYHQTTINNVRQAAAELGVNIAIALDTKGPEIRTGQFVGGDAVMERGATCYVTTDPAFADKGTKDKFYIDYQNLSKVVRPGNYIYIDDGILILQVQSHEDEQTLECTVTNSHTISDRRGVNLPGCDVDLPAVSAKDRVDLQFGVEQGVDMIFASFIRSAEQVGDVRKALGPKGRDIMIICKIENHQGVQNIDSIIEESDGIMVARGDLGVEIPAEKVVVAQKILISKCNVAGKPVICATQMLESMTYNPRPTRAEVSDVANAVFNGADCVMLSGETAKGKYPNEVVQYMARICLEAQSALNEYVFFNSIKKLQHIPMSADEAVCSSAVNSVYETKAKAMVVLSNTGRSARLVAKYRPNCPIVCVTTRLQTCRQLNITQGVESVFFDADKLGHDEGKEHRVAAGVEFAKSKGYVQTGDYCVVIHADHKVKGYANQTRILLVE
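Pyruvate kinase activity monitored as ATP production (luciferase luminescence). Conditions: 0.1 nM enzyme, 0.5 mM PEP, 0.1 mM ADP, 1 h, RT; normalized against uninhibited and no-enzyme wells.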
NS1 function inh – inhibitors of influenza NS1 protein function. 270,000 compounds, 0.4% hits. AID 2326. Potency, µM (titrated, usually from 46.1 µM), inactives show at the highest dose activity, positive = more growth; calls by dose curve; also: potency is read from the fitted curve at half-maximal effect; actives are rising curves; nearly all actives have a fitted effect of over 50% in size
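Recovery from NS1-induced slow growth read by OD600 in budding yeast switched to galactose assay medium (pH 6.0, -URA) at 1:100 dilution. Compound 23 nl per well; the matching strain lacking NS1 serves as control.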
Shiga toxin inh – blocks Shiga toxin action in Vero cells; Vero cells, Shiga toxin protein synthesis inhibition reporter; inhibition, % at 38.7 µM; 290,000 compounds, 9.2% hits; AID 2315; in the data active = inhibition mostly above about 28%, no sharp cut-off; inactive = mostly below about 43%; also: 0% is about no effect
Numbers without * were called inactive; i = inactive; ? = inconclusive; . = no result shown; [ ] = another dose, or the depositor's remark. An excerpt weighted towards active compounds, which were near 14% of everything screened. Unless noted, calls follow the shape of the dose curve; as a rule, active = well fitted curve in the direction sought with a large enough effect; inconclusive = small, poorly fitted or top-dose-only effect, or another doubt; inactive = no such curve, though single readings can be large; an effect the other way counts as inactive or inconclusive.

SMILES | CHX counter | FBPA Giardia inh | LmPK inh | NS1 function inh | Shiga toxin inh
CCOC(=O)/C=C1\CC(C(=O)OCC)Oc2ccccc21 (centres undefined) | 15.6 | -12.5%[89.2 µM] | . | . | i
Cc1ccc(-c2cc(Cc3ccc(F)cc3)c(=O)[nH]n2)cc1 | 19.6* | 3.5% | 1.2% | -37.3% | 29.4
CCCCS(=O)(=O)N1CCN(S(=O)(=O)c2cccs2)CC1 | 3.4 | . | -2.4% | 9.4% | -7.3
Cc1ccc(CONC(=O)c2ccccc2)cc1 | 39.6* | 5.7% | -21.0% | -0.6% | 67.1*
COc1cc2c(cc1OC)C1O[C@](CCCCN3C(=O)c4ccccc4C3=O)(C2)OC2=C1C(=O)c1ccccc1C2=O | -1.5 | ? | -8.0%[11.5 µM] | 24.3% | i
O=C(CSc1nnc(COc2ccc(Cl)cc2Cl)o1)Nc1ccccn1 | 28.4* | . | -9.9% | -67.4% | 60.2*
CC(=O)Nc1cccc(NC(=O)C(=O)c2cn(CC(=O)N3CCCCC3)c3ccccc23)c1 | 45.1* | -6.1% | 1.8%[11.5 µM] | . | 85.2*
O=C(/C=C/c1ccc(OC(F)F)cc1)Nc1cccc(S(=O)(=O)NC2=NCCCCC2)c1 | 28.7* | . | -4.8% | 2.0% | 57.3*
COC(=O)c1cccc(NC(=O)Nc2ccc(Cl)c(Cl)c2)c1 | 38.2* | -2.2% | 4.5% | 10.4% | 58.6*
COc1ccc(N=CC2=C(O)CCCC2=O)cc1 | 37.2* | -3.8% | -12.2% | -5.0% | 76.4*
Cc1ccc(NC(=O)CN2CCc3cc4c(cc3C2C)OCCCO4)cc1C (centres undefined) | -2.2 | . | 10.8% | -44.0% | 2.3
COc1cccc(OCCCOc2ccc([N+](=O)[O-])cc2Cl)c1 | 15.8 | -0.1% | -3.7% | -1.6% | 2.1
Cc1cccc(-n2nc3c(c2NC(=O)C2CC2)CS(=O)(=O)C3)c1C | -2.5 | 2.2% | 0.4% | -8.5% | -2.5
Cc1csc2nc(CNC(=O)C3CCCCC3)cn12 | 13.1* | 2.3% | -2.4% | 0.7% | 9.8
COc1ccc(-c2csc(NC(=O)CC(C)C)n2)cc1 | 48.3* | -9.1% | -2.8% | -4.1% | 83.7*
O=C(CSc1nnc(Cc2ccccc2)n1-c1ccc(F)cc1)N1CCOCC1 | -2.2 | -3.0% | 0.3% | 7.0% | -20.7
CCc1cccc2c(C(=O)COC(=O)c3ccccc3)c[nH]c12 | 21.1* | -1.1% | 1.9% | 0.9% | 76.2*
CN(C(=O)c1ccc2c(=O)n3c(nc2c1)CCCCC3)c1ccccc1Cl | 18.9* | 7.6% | -1.4% | -4.1% | 24.3
CC(C)(C)c1ccc(O)c(CN(Cc2cc(C(C)(C)C)ccc2O)C2CCCCC2)c1 | . | . | . | -7.7% | .
O=C(CNc1cccc(F)c1)N1CCc2ccccc2C1 | 61.9* | 3.0% | 0.6% | -34.0% | 125.8*
CC(=O)N[C@H](c1ccccc1)[C@@]1(C)C[C@@H]1[C@@H](C)C(=O)Nc1ccc2ccccc2c1 | . | -2.9% | . | . | .
NS(=O)(=O)c1ccc(CCNS(=O)(=O)c2ccc3c(c2)NC(=O)CO3)cc1 | -7.3 | . | -9.0% | 5.9% | -6.8
CCC(C(=O)NC1CCCC1)N(C(=O)Cn1nnc(-c2ccc(C)o2)n1)c1cccc(OC)c1 (centres undefined) | -2.4 | 5.7% | -0.1% | -7.6% | 9.2
COc1cc(NC(=O)c2cccc(NC3=NC4CS(=O)(=O)CC4S3)c2)cc(OC)c1OC (centres undefined) | -0.7 | -19.6% | -0.1% | -3.6% | -11.6
O=C(NC(=S)Nc1ccc(F)c(Cl)c1)C1CC1 | 27.7* | . | 1.9% | -18.3% | 16.8
SMILES | CHX counter | FBPA Giardia inh | LmPK inh | NS1 function inh | Shiga toxin inh
COc1ccc(NC(=S)N2CCN(c3ncccn3)CC2)c(OC)c1 | 4.7 | ? | 0.2% | -0.9% | 11.5
CC(=O)c1ccc(N=C2C(=O)Nc3ccccc32)cc1 | 1.7 | -9.8% | -2.0% | 11.4% | 6.0
NC(=O)N[C@H]1NC(=O)NC1=O | . | -3.9%[21.7 µM] | . | . | .
C=C[C@@H]1CN2CC[C@H]1CC2[C@H](O)c1ccnc2ccccc12 (some centres undefined) | . | . | . | -4.1% | .
C=CCC(=O)NC1CC(C)(C)Cc2c1cnn2-c1ccccc1C (centres undefined) | -1.4 | 2.4% | 5.2% | -8.7% | -3.5
O=C(CCC(=O)N1CCN(c2ccc(Cl)c(Cl)c2)CC1)c1ccccc1 | -3.6 | -8.8% | 4.4% | -10.3% | 19.7
COCCNC(=S)Nc1ccc2nsnc2c1 | 16.4* | ? | -5.0% | -2.8% | -18.6
CC(C)OC(=O)c1cc2ccccc2[nH]1 | 23.3* | -0.6% | -2.7% | 5.9% | 53.9*
CC(C)(C)C(=O)Nc1ccccc1N1CCN(c2ccc(F)cc2)CC1 | -2.1 | 5.8% | -0.4% | 3.5% | 1.1
